Drawing on publication PMC5892938, “SARNAclust: Semi-automatic detection of RNA protein binding motifs from immunoprecipitation data”, this text covers binding signal for 23 sequences.

Over roughly 11,000 sequences, “log2 fold change” has its median near 0.00022; the highest 2% begin near 0.34. Some of the results follow.

The test has as its target GST-SBP-SLBP (stem-loop binding protein) (Homo sapiens, UniProt Q14493 1-270). Kind of test: targeted RNA Bind-n-Seq; RBNS binding buffer: 25 mM Tris pH 7.5, 150 mM KCl, 3 mM MgCl2, 0.1% Tween, 0.5 mg/mL BSA, 1 mM DTT; 27 nM protein, 750 pM RNA pool; temperature not stated; high values mean tight binding. The following applies: protein: recombinant; tags: N-terminal GST and SBP (pGEX6P1-SBP); structured_RNA. The gist of the method: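 The protein, carrying a GST-SBP tag, was produced in Rosetta(DE3) pLysS E. coli, purified on glutathione, and mixed at 27 nM with 750 pM of a designed RNA oligo pool made by T7 transcription in RBNS binding buffer. RNA that bound was reverse transcribed using a barcoded primer of 10 nucleotides, amplified by PCR and sequenced on a MiSeq with 200-cycle paired-end reads. FLASH joined the reads, HISAT2 aligned them, and they were collapsed by barcode before the binding signal was taken as the DEseq binary-logarithm fold change of read counts for each sequence.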
Consider “GGUCACGUCUCAAUCAACUCCCACGAGGGGGGGAAAACCCCUUUACCCUCAACCUCAACAGCUCGCAGUCAAG”, for which the binding signal stood at 0.335 ± 0.423 log2 fold change.

With “GGUCACGUCUCAAUCAACUCCCACGAGGGGGGGAAAACCCCUUUACCCUCUCAAUCAACAGCUCGCAGUCAAG”, the binding signal amounted to 0.362 ± 0.418 log2 fold change.

For “GGUCACGUCUCAAUCAACUCCCACGAGGGGGGGAAAACCCCUUUACCCUCACACUCAACAGCUCGCAGUCAAG”, the binding signal was 0.366 ± 0.434 log2 fold change.

Consider “GGUCACGUCUCAAUCAACUCAAUCGAGGGGGGGAAAACCCCUUUGCCCUCAUCUUCAACAGCUCGCAGUCAAG”, for which the binding signal was found to be 0.419 ± 0.432 log2 fold change.

For “GGUCACGUCUCAAUCAACUCAAACGAGGGGGGGAAAACCCCUUUGCCCUCAUCUUCAACAGCUCGCAGUCAAG”, the binding signal is 0.58 ± 0.399 log2 fold change.

On to “GGUCACGUCUCAAUCAACUCCUCAGAGGGGGGGAAAACCCCUUUACCCUCAAUAUCAACAGCUCGCAGUCAAG”, for which the binding signal stood at 0.394 ± 0.424 log2 fold change.

“GGUCACGUCUCAAUCAACUCAACAGAGGGGGGGAAAACCCCUUUACCCUCAAUAUCAACAGCUCGCAGUCAAG”: the binding signal is 0.362 ± 0.427 log2 fold change.

As to “GGUCACGUCUCAAUCAACUCAAUAGAGGGGGGGAAAACCCCUUUACCCUCAAACUCAACAGCUCGCAGUCAAG”, the binding signal was 0.319 ± 0.424 log2 fold change.

For “GGUCACGUCUCAAUCAACUCCUCAGAGGGGGGGAAAACCCCUUUACCCUCGUCCUCAACAGCUCGCAGUCAAG”, the binding signal was 0.382 ± 0.44 log2 fold change.

For the sequence “GGUCACGUCUCAAUCAACUCCCUCGAGGGGGGGAAAACCCCUUUACCCUCAUCGUCAACAGCUCGCAGUCAAG”, the binding signal came to 0.532 ± 0.391 log2 fold change.

In the case of “GGUCACGUCUCAAUCAACUCCCUCGAGGGGGGGAAAACCCCUUUACCCUCAUUAUCAACAGCUCGCAGUCAAG”, the binding signal was 0.395 ± 0.38 log2 fold change.

For “GGUCACGUCUCAAUCAACUCUAUCCCCAGGGAAAUCCCUGGUAUAUUCAACAGCUCGCAGUCAAG”, the binding signal is 0.333 ± 0.304 log2 fold change.

On to “GGUCACGUCUCAAUCAACUCUAUUCCCAGGGAAAGCCCUGGUAUUUUCAACAGCUCGCAGUCAAG”, for which the binding signal was 0.387 ± 0.281 log2 fold change.

On to “GGUCACGUCUCAAUCAACUCAAUCCCCAGGGAAAGCCCUGGUAUUCUCAACAGCUCGCAGUCAAG”, for which the binding signal amounted to 0.378 ± 0.274 log2 fold change.

As for “GGUCACGUCUCAAUCAACUCUAUUCCCAGGGAAAGCCCUGGUAUUCUCAACAGCUCGCAGUCAAG”, the binding signal is 0.307 ± 0.273 log2 fold change.

With “GGUCACGUCUCAAUCAACUCUAUCCCCAGGGAAAGCCCUGGUAUAUUCAACAGCUCGCAGUCAAG”, the binding signal was 0.366 ± 0.305 log2 fold change.

As for “GGUCACGUCUCAAUCAACUCUAUUCCCAGGGAAAGCCCUGGCUAUCUCAACAGCUCGCAGUCAAG”, the binding signal amounted to 0.342 ± 0.296 log2 fold change.

Regarding “GGUCACGUCUCAAUCAACUCAUCUCCCAGGGAAAACCCUGGUAUAUUCAACAGCUCGCAGUCAAG”, the binding signal stood at 0.374 ± 0.346 log2 fold change.

With “GGUCACGUCUCAAUCAACUCAAUCCCCAGGGAAAACCCUGGCUAUUUCAACAGCUCGCAGUCAAG”, the binding signal was determined as 0.338 ± 0.272 log2 fold change.

Regarding “GGUCACGUCUCAAUCAACUCUUUUUCCAGGGAAACCCCUGGCAUACUCAACAGCUCGCAGUCAAG”, the binding signal came to 0.44 ± 0.276 log2 fold change.

As for “GGUCACGUCUCAAUCAACUCUUUUCCCAGGGAAAUCCCUGGCAUACUCAACAGCUCGCAGUCAAG”, the binding signal came out at 0.334 ± 0.22 log2 fold change.

With “GGUCACGUCUCAAUCAACUCAAGUCCCAGGGAAAACCCUGGCAAUUUCAACAGCUCGCAGUCAAG”, the binding signal came to 0.381 ± 0.341 log2 fold change.

On to “GGUCACGUCUCAAUCAACUCUUCUUCCAGGGAAAUCCCUGGCAUACUCAACAGCUCGCAGUCAAG”, for which the binding signal was found to be 0.399 ± 0.235 log2 fold change.
